Results: the supplement of paper PMC11417369
The full ranking holds about 25,000 sequences; the median of “ln(normalized median fluorescence intensity)” is about 6.7, and the highest 2% start at about 10. Only a selection was taken, and the highest values are over-represented in it overall.

System: PfHDP1 homeodomain (GST-tagged)
Test: gcPBM binding intensity (ln(normalized median fluorescence intensity)); higher = stronger DNA binding
Procedure, shortened: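 Probes on an Agilent 4 × 180k array were primer-extended, double-stranded and 36 bp long, taken from intergenic genomic regions, with negative controls added. GST-tagged P. falciparum DNA-binding domains from E. coli, about 25 μg on average, were applied to the array for 1 h in 1× PBS containing 1% milk, 0.2 mg/ml BSA, 0.5% salmon testes DNA and 0.03% Triton X-100. Binding intensity, obtained after Alexa488 anti-GST antibody detection and a 488 nm scan, is the highest Masliner-normalised natural-log median intensity across replicate spots of either probe orientation.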

Sequence	gcPBM binding intensity (ln)
TTTTTTTTTTTTTTTTGTACATATTTTTAAACTATA [XGTACX_site2897]	6.24
GGACAAGTTAAACGCACACAAATATATACCCCCATA [CACACA_site4996]	7.91
ATATATATATGTAATAGTACATATGATAGTTTGTCA [XGTACX_site1545]	8.51
ATAAATTTTTTATGAACACACAAATACACCCACTCA [CACACA_site5465]	7.07
TTTTTGAGTGCACATACACACAGACATACATTTAAA [CACACA_site5813]	10.4
GCTTATGCTCAATATTGTACTTTTTTTATTTATTCA [XGTACX_site8863]	10.6
TAAAAAATAAATATATGTACATATTTATTTTTTTTT [XGTACX_site850]	6.19
GCACATATGAATATAATACACACTTGTATTATTAAT [CACACA_site1841]	6.59
ATTATGTATATAAATTAACACACATATGTGGTTAAT [CACACA_site9028]	6.37
GTTATATGAACTTATATACACACCATTTTTGTAAAT [CACACA_site695]	6.69
AACAATAAATTATTATGTACACATATATTATATATA [XGTACX_site4629]	6.47
ATCATTTGCTCACGCACACACACATAAAAAGAAAAA [CACACA_site4349]	9.55
ATGAATCCTTAATATGAACACACAAATATATTACAC [CACACA_site7943]	6.7
TATATAGGTATCATTACACACATGTATACTTATTTG [CACACA_site7864]	6.47
TTTTTTTTTTATTTTGCACACTTCTAATTTAGTTGT [CACACA_site3429]	10.7
TTTTTATATAACCTTCTTAATTCTTTTTTTTTTTTT [XGTACX_negctrl_site591]	6.16
TACTTATTTGATTGGGTGCATATATATAGTATGTAT [GTGCAC_site9845]	9.2
CCATGTCAAACATTTGCACACAAAAAAATAAAAATT [CACACA_site4546]	9.71
CTTTTTTTTTTTTTTGCACACACATATATAAATATA [CACACA_site3950]	10.6
TTCTCTATAAATGCTGCACACACATTTAATTATTTA [CACACA_site8828]	8.06
TATTTTATATAAAGGTGTACTTATACAAAAATATAT [XGTACX_site7435]	6.52
ATAAATATTGCGTGCACACACATAATATTTATATAT [CACACA_site7136]	10.3
TTTTTTTTGTTCATTGTGCACATTGCTTGCATGGAA [GTGCAC_site9693]	10.8

Sequence	gcPBM binding intensity (ln)
GCACCAAAAAAAAGACGTACAGTTATATTAAAATAG [XGTACX_site8926]	6.7
TTTAGTTCATACTATGCACACTACGTATATTTTTAA [CACACA_site5484]	8.95
TTTATATTATTATATCTTATTAATTATTTATCATTT [TGCATGCA_negctrl_site73]	6.23
AAAAAAAAAAAAAAATGTACATATATATATTATAAA [XGTACX_site518]	6.33
AATAAATTAAAACAGGTGCACTATATTACACACGCT	9.7
AAATGTGAAAAAGAGTGTACCCGACTTGAAATTAAG [XGTACX_site8621]	6.92
TATGTATAAATATATGCACACATATATATATTTATA [CACACA_site9150]	9.35
TATATATATATATATGCACACATTTATACAATTTTA [CACACA_site2986]	10.2
CATTAATAAAAAAAAAGTACAAAAAATATATATATT [XGTACX_site2091]	6.88
TGTTTGCTTATGTGTTAAATATATATATATATATAT [TGCATGCA_negctrl_site218]	9.25
AATATATATATGTGTACACATCCAAAATAGGCATAC [CACACA_site5705]	7.59
ATATTGACAAATATTACACACATATATATATATATA [CACACA_site4079]	9.39
TATTCAACATAATATGCACACAAAAATTATGGAACG [CACACA_site8660]	9.99
TATATGAAAATGTTCATACACACATAAAAAAAAAAA [CACACA_site3237]	6.41
AAGAAAGGTTAAACATGTACATAAATATTTTACATA [XGTACX_site5024]	6.28
AATTAATAAAAAAGGTGTACAGTAAATGCAATAATC [XGTACX_site7956]	8.08
TGATTCACTATAGTAGTGCATATTATATATATATAT [GTGCAC_site9975]	9.23
TTTAATTTGATAGACACATGCACACGTGCAATACTT [TGCATGCA_site777]	10.9
ATAATATTTTAATGCACACACACAAAAAAAAAAAAA [CACACA_site2891]	9.96
AAATATATCATACAAAGTACTTGGAATTAATATATA [XGTACX_site8907]	6.3
ATGTTCATTATATGCACACATATATATAAATGTAAT [CACACA_site2908]	10.2
GGTATAATAATATATAGTACACACAAAAATGGAAGT [XGTACX_site7058]	7.5
AAAATAATCTTATGCACACCAAAAATTTATATAATC [CACACA_site1235]	10.6

Sequence	gcPBM binding intensity (ln)
ATATATAATTTTTGTTGTACATTATAAAAATAATTA [XGTACX_site2738]	6.3
AATTATAAATCTTGCACACAAAAAAAATAATAAAAA [CACACA_site2434]	8.67
TTTTTCATAAGAAGCACACAAAAAATGATAGAGAAT [CACACA_site1417]	7.39
TTTAACATTTCAGATGTGCACATTTTCCGAACCAGT	10.9
TCATTGAAAATTGTTGCACACATAATAATTAAATAT [CACACA_site8554]	9.46
TATTGTCTTGTATATGCATGTAGACCAAATATGTAA [TGCATGCA_site9]	6.42
TTATTTTAAATTAACACATGCATAATATATGTATAT [TGCATGCA_site597]	6.31
ATGTATGCAAAAATGGTGCATATTAAATGTATAACA [GTGCAC_site9722]	10.5
TAATTCACATTTTATACACACATTCGAACCTTTTTT [CACACA_site3341]	6.88
TTTTTCTTAAAAAATTGTACACATATATATATATAT [XGTACX_site542]	9.21
CATATAAAAATATATGCACACAAATAAAAAATTATA [CACACA_site9210]	10
TCAAGTATTAAAATGGGTACATAAATATGTGTATAT [XGTACX_site5884]	6.63
TATTTATTTTTTTTTGTGCACTTAATATAATCTTAC	9.51
TTTGTGTTGTATTTTTGTACATAAAATAAACTTAAA [XGTACX_site4637]	6.65
ATCATCCAAGATCTTACACACATATTAAATAAATAA [CACACA_site1473]	6.66
TACATAAACATTTATACACACATTATAAATACATAT [CACACA_site4386]	6.74
TTTTTATGTGTATATTATTACATTTACATCTTTAAC [CACACA_negctrl_site1676]	6.64
ATCCTTAATATGAACACACAAATATATTGCACATAT [CACACA_site6230]	10.9
TTTTAATATATAGAGTAACAAATTTGTCTATTAATA [CACACA_negctrl_site1495]	6.6
ATATGCACTCATTGTGCACACGCATATTACGAAAAG [CACACA_site2637]	11.6
TCCAATTCTTTATTTTGTACACATTATGTGCATATG [XGTACX_site6290]	10.9
CCACGAGAATATATAGTGCATAATAATTTTTTTTTG	8.82
AATAAATACTAAATGGTGCAAAATTTTTTAACACTG	10

Sequence	gcPBM binding intensity (ln)
AATACAAACCAAAAAGTAAATACATCAACATGATCA [CACACA_negctrl_site140]	6.26
TAAATAGATGTTTTATGTACGTATAAATAAAAAAAA [XGTACX_site3412]	6.29
ATATTAATAATATATACACACATAAGTATTGTATAT [CACACA_site4095]	6.46
TTATGTTCATTATATGCACACATATATATAAATGTA [CACACA_site8947]	9.74
ATCAAAATTGTCATTACACACCTTTATTTTTAGAAT [CACACA_site1813]	6.6
ATAATAAAAAAAAATGCACACATATATATATATATA [CACACA_site8766]	9.5
TATGTGTATTTATTTGCATGTTGGTTGTATTTTTTC [TGCATGCA_site479]	6.94
GTGTACAGTTTTTGCACACATATAAATAAAAAAAAG [CACACA_site3599]	10.2
TTTTTATGGACTATGGTGCATTATATATAAATGAAA [GTGCAC_site9557]	10.3
TATTATAATTTTATATGTACACATATATAAATATAT [XGTACX_site4054]	6.29
TGTGTATATGTGCAAAGTACAAAAAAGAAATTATTT [XGTACX_site7569]	9.87
TTGTACATCTTTTGCACACGTAATGTTATTATAATA [CACACA_site1258]	10.7
GTAGACATTATAATGGTGCAAAAAAATTAACAAAAA [GTGCAC_site9891]	10.6
GAATAAATTAAAAATGCACACTTTGATGGGTACATT [CACACA_site5220]	8.68
AAAAGAAAAAAAAAAAAAAAAAAAATTAAAATATAA [CACACA_negctrl_site17]	5.65
AATTAATGGCTAAAGGTGCACAATATATATATTACA	9.84
TAAACATAAATATGCACACATATACATATATTCATA [CACACA_site2667]	9.75
CATTTGCCCAGGCACACACACATAAAAAGAAAAATA [CACACA_site356]	6.34
TTTTTTAAATTTAAAGTGCATTATTATATATTTGTA	8.5
ATAAAAAAATAAAACACACACATATAGATTATAGAT [CACACA_site7343]	7
CATTTTGTTTTAAAGTGTACATTATGTAATATAAAA [XGTACX_site647]	6.54
AGTCTGAATAAAATTACACACATATACCTATAAATA [CACACA_site6929]	6.4
